# Epigenetic derep: regulators of epigenetic silencing causing reporter derepression in mouse cells; murine LDR cells, GFP reporter derepression, 30 h; Potency, µM (doses to about 53.9 µM), for inactives: at the highest dose GFP activation, most hits filed as activators; 280,000 tested, 0.2% active; active = well fitted activation curve with a large enough effect; inconclusive = small, poorly fitted or top-dose-only effect; note: potency is the fitted concentration of half-maximal effect; % of control where 0% means no effect; nearly all actives have a fitted effect of over 60% in size
#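 Readout is the number of GFP-expressing murine LDR cells, counted by cytometry following washing. Cells were treated with compound for 30 h at 37 C; the stably integrated CMV-GFP locus is normally silent.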
# Menin-MLL FL inh: inhibitors of human menin-MLL interaction, wild-type MLL peptide | 290,000 tested, under 10 active | FP activity change, % at 61.4 µM | Fluorescence polarization, fluorescein-MLL peptide displacement from menin; active = well fitted curve in the direction sought with a large enough effect in the polarisation, not every such curve was filed as active; inconclusive = small, poorly fitted or top-dose-only effect, or effect the other way, or a change in a side signal; inactive = no such curve, though single readings can be large or run the other way; the % refers to the polarisation; note: % of control where 0% means no effect
# MLL CXXC-DNA inh: MLL CXXC-DNA interaction inhibition; Potency, µM (series often up to 115 µM), for inactives: at the top dose activity change, negative = inhibition, most hits filed as inhibitors; 290,000 tested, 0.037% active; Q03164; AID 2662; MLL-CXXC / FITC-HOXA9 DNA fluorescence polarization; active = well fitted inhibition curve with a large enough effect in the polarisation, with a control signal flat, not every such curve was filed as active; inconclusive = small, poorly fitted or top-dose-only effect, or effect the other way, or a change in a side signal; inactive = no such curve, though single readings can be large or run the other way; the % refers to the polarisation; note: potency is the fitted concentration of half-maximal effect
#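 Fluorescence polarization: 7 uM MLL-CXXC (stock) preincubated 5 min with compounds, then 50 nM fluorescein-HOX-A9 DNA (stock) added; 30 min ambient. Buffer 50 mM Tris-HCl pH 7.5, 50 mM NaCl, 1 mM DTT, 0.05% BSA.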
# PINK1 expr mod: PINK1 expression modulation; PINK1 immunofluorescence, high-content cytometry, 24 h; Potency, µM (series often up to 76.6 µM), inactives show at the highest dose activation (PINK1 increase), usual class: activators; 410,000 tested, 0.2% active; AID 624263; active = well fitted activation curve with a large enough effect; inconclusive = small, poorly fitted or top-dose-only effect; cell line not stated here; note: potency is the fitted concentration of half-maximal effect; % of control where 0% means no effect; nearly all actives have a fitted effect of over 65% in size
#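 A stable cell line was treated with compounds at 5 concentrations for 24 hours, with CCCP as control. PINK1 levels and mitochondrial localization were measured by immunofluorescence with mitochondrial, cell and nuclear markers after fixation, read by laser-scanning cytometry.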
# ClpP mod: qHTS Assay for Activators of ClpP. ATP-dependent Clp protease proteolytic subunit (Bacillus subtilis (strain 168)), P80244. purified B. subtilis ClpP, FRET peptide cleavage, 20 min. Potency, µM (highest dose often 57.5 µM), for the others: top-dose activity change, negative = active. 340,000 tested, 1.9% active; active = well fitted falling curve with a large enough effect; inconclusive = small, poorly fitted or top-dose-only effect; inactive = no such curve, though single readings can be large or run the other way; note: potency is the fitted concentration of half-maximal effect; the source files actives as falling curves though it sought activators and does not explain the sign; nearly all actives have a fitted effect of over 65% in size
#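 Purified B. subtilis ClpP, 10 microg/mL final in Tris/HCl pH8 with KCl, BSA, glycerol and Tween-20, cleaved an Abz/nitrotyrosine-quenched decapeptide. Fluorescence (ex 320, em 430) was read at 0 and 20 min at room temperature. Delta was normalized to 5.8 microM ADEP and DMSO/no-enzyme controls.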
# Menin-MLL TR inh: displaces Texas Red mutant MLL peptide from human menin. 270,000 tested, 0.23% active. O00255. Menin + Texas Red MLL mutant peptide, fluorescence polarization. Potency, µM (top dose mostly 61.6 µM), without a hit: top-dose FP activity change, negative = inhibition, actives largely listed as inhibitors; active = well fitted inhibition curve with a large enough effect in the polarisation, with a control signal flat, not every such curve was filed as active; inconclusive = small, poorly fitted or top-dose-only effect, or effect the other way, or a change in a side signal; inactive = no such curve, though single readings can be large or run the other way; the % refers to the polarisation; note: potency is the fitted concentration of half-maximal effect; % of control where 0% means no effect
# An asterisk follows results filed as active; ? = inconclusive; · = no result given; [ ] = another dose, or the depositor's remark. A selection: hits, their analogues and other compounds. The true share with any hit is near 1.9%.
SMILES,Epigenetic derep,Menin-MLL FL inh,MLL CXXC-DNA inh,PINK1 expr mod,ClpP mod,Menin-MLL TR inh
COCC(=O)Nc1cc(C(=O)N2CCN(c3ccccc3)C(=O)C2)cc2nc(-c3ccccc3)n(C)c12,·,·,·,0.5%,·,·
CCCN1C(=O)c2ccccc2NC1c1ccc(OC)c(COc2cccc(C)c2C)c1 (configuration not stated),·,·,·,0.2%,4.2%,·
COc1ccc(/C=C/c2nnc(NC(=O)COc3ccc(C)cc3)s2)cc1,1.1%,3.4,13.6%,7.2%,15.8µM*,25.3%
CCOc1ccccc1NC(=O)c1ccccc1NC(=O)c1ccco1,·,2.8,-7.4%,-0.4%,·,-21.2%
CCCCC(=O)OCc1nc2ccccc2s1,-1.5%,9.5,-1.7%,5.1%,15.8µM*,-0.7%
N#C/C(=C\c1sc(N2CCOCC2)nc1-c1ccccc1)C(=O)Nc1cccc2ccccc12,12.6µM*,?,6.6%,·,·,-4.1%
NC1=NC(=O)/C(=C/c2ccc(OCC(=O)O)cc2)S1,·,16.9,30.2%,-0.1%,-2.3%,-19.3%
COc1ccc(-c2nc(-c3cccs3)c(-c3cccs3)[nH]2)cc1O,0.0%,2.5,?,-0.4%,25.1µM*,?
O=C(NC1CCCCC1)N1CCN(C2CCCCC2)CC1,-2.1%,0.4,4.5%,5.1%[38.3 µM],-2.4%,-6.5%
Cc1ccc(C(=O)Nc2cccc(-c3nc(CNC(=O)c4ccc5ccccc5n4)c(C)o3)c2)s1,·,·,·,0.0%,·,·
CC1(C)CC2CC(C)(CN2C(=O)COC(=O)CNC(=O)c2ccc(Cl)c(Cl)c2)C1 (configuration not stated),0.0%,-1.1,0.3%,24.3%,25.1µM*,-2.2%
CCOC(=O)Nc1nnc(-c2ccccc2OC)s1,-1.0%,-0.1,-6.3%,1.8%,3.55µM*,-0.1%
CC1(C)CCCN(C(=O)c2coc(=O)c(Br)c2)C1,?,?,-16.3%,0.3%,25.1µM*,7.5%
Cc1cccnc1NC(=O)c1ccc(NS(=O)(=O)/C=C/c2ccccc2)cc1,·,·,·,-1.3%,1.6%,·
Cc1cccc2cc(CNCCCN3CCCC3=O)c(N3CCN4CCCC4C3)nc12 (configuration not stated),·,·,·,1.0%,·,·
COc1cccc(-c2nnc(-c3cc4cc(Cl)ccc4oc3=O)o2)c1,-1.6%,·,·,-0.2%,0.4%,·
Cc1ccc(NS(=O)(=O)c2cccc(C(=O)N3CCN(C(=O)c4ccco4)CC3)c2)cc1,·,·,·,0.6%,-2.1%,·
COc1cc(/C=C2\SC(=S)N(CC(=O)NC3=NCCS3)C2=O)cc(OC)c1OC,?,?,2.7%,28.2µM*,·,4.0%
Cc1ccc(-n2nc(CO)c(C(=O)NCCCCc3ccccc3)n2)cc1C,2.7%,·,·,0.7%,25.1µM*,·
Cc1c(C(=O)N2CCCC2)sc2ncnc(NCCCN3CCOCC3)c12,·,·,·,1.7%,·,·
COc1cc(=O)n2c(c1C(=O)NCc1nonc1C)CCN(C(=O)c1cccc(C)c1C)CC2,·,·,·,-0.2%,·,·
CCOC(=O)c1cc(-c2ccco2)nc2c1c(C)nn2-c1ccccc1,-0.6%,7.2,1.8%,6.3%,-4.7%,?
CCC(CC)C(=O)Nc1nnc(-c2cccs2)s1,-1.0%,5.1,-0.6%,-2.1%,25.1µM*,9.6%
Cc1ccc2c(CN3CCN(S(=O)(=O)c4ccc(Cl)cc4)CC3)cc(=O)oc2c1C,·,·,·,-2.4%,14.1µM*,·
COc1ccc(-c2ccc(-c3nnc(-c4cc(OC)ccc4OC)o3)cc2)cc1,-4.3%,1.1,1.4%,1.0%,15.8µM*,2.1%
SMILES,Epigenetic derep,Menin-MLL FL inh,MLL CXXC-DNA inh,PINK1 expr mod,ClpP mod,Menin-MLL TR inh
CCOc1ccc2oc(C(=O)NCc3nc4ccccc4[nH]3)c(C)c2c1,·,1.2,-0.8%,13.3%,35.5µM*,2.8%
COc1ccc(O)c(CN2CCC3(CCC(CNC(=O)C4CCCO4)O3)CC2)c1 (configuration not stated),·,·,·,-0.6%,·,·
COc1ccc(NC(=O)COc2coc(CN3CCN(c4ccccc4)CC3)cc2=O)cc1,·,·,·,4.1%,28.2µM*,·
COc1cccc2sc(NNC(=O)C3=COCCO3)nc12,?,?,32.7%,29.8%,35.5µM*,0.5%
N#Cc1ccc(-c2cccs2)nc1SCC(=O)Nc1cccc(C(F)(F)F)c1,3.0%,·,·,6.4%,3.9%,·
CCCNC(=O)c1oc2ccc3c(c2c1C)C(=O)CC(C)(C)O3,-1.0%,2.3,-1.8%,1.4%,28.2µM*,·
COc1cc(OC)c(/C=C/c2cc[n+](C)c3ccccc23)c(OC)c1,·,·,·,?,2.6%,·
O=C(C[n+]1ccncc1)c1ccc2ccccc2c1,·,·,·,0.6%,6.7%,·
COC(=O)c1ccccc1-c1cc(C)cc2c1OC(CNC(=O)c1cc(C)on1)C2 (configuration not stated),·,·,·,-0.4%,·,·
CCOC(=O)Cn1c(-c2ccc(Cl)nc2)nc2ccccc21,0.0%,1.5,13.4%,-3.4%[38.3 µM],10µM*,4.3%
O=C(N/N=C\c1cc2c(cc1[N+](=O)[O-])OCO2)c1cccs1,·,·,2.5%,29.1%,0.3%,·
Cc1ccc(NC(=O)c2cccc(NC(=O)/C=C/c3ccco3)c2)cc1C,4.2%,9.1,21.7%,9.0%,-4.9%,?
N#CCSc1n[nH]c2nc3c(c(=O)n12)C1(CCCC1)Cc1ccccc1-3,-5.8%,0.5,-6.8%,-1.2%,15.8µM*,?
O=C(NCCc1ccccc1)[C@@H]1CC=C[C@@H]2CCN(C3CC3)C(=O)[C@@H]21,·,·,·,·,-0.7%,·
COc1ccc(-c2cc(C(=O)N3CCc4c(cnc(C)c4CNC(=O)c4ccsc4)C3)[nH]n2)cc1,·,·,·,1.1%,·,·
O=C(Nc1c(Cl)cc([N+](=O)[O-])cc1Cl)c1cc(Cl)cc(Cl)c1O,·,·,·,14.1µM*,-18.0%,·
COC(=O)c1sc2ccccc2c1-n1cccc1C(=O)C(=O)Nc1ccc(Cl)cc1,0.0%,8.8,16.6%,3.3%,14.1µM*,?
Cc1ccc(C2C3=C(CC(C)(C)CC3=O)Nc3n[nH]c(C)c32)cc1 (configuration not stated),-4.0%,-1.2,2.2%,0.3%,25.1µM*,6.7%
CCO/C=N/c1c(C#N)c2c(c(=S)n1C)COC(C)(C)C2,1.2%,4.1,3.5%,-1.3%,3.55µM*,-21.1%
CC(C)c1nc(N2CCOCC2)c(C#N)c2c1CCCC2,-0.9%,2.5,7.4%,-1.3%,31.6µM*,1.7%
COc1ccc(-n2c(CNC(=O)c3cccc4ccccc34)nnc2SC)cc1,·,·,·,3.1%,·,·
Cn1c(=O)c2nc(-c3ccccc3)oc2c2ccccc21,0.0%,3.0,-1.4%,0.5%,11.2µM*,-20.3%

# Assay outcomes from PubChem.
